Assay outcomes deposited in PubChem BioAssay by National Center for Advancing Translational Sciences (NCATS).
Most compounds without a hit are left out; they make up all but 21% or so of the library.
Pf growth 96h – P. falciparum growth inhibition at 96 hour, primary screen for plastid delayed-death inhibitors; P. falciparum luciferase reporter growth, 96 h; Potency, µM (titrated, usually from 28.7 µM), usual class: inhibitors; hit rate 6.9% among 320,000; AID 504834
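Plates of compound plus infected erythrocytes (2% hematocrit, 0.05% parasitemia final) incubate 96 hours, 37 C, 5% CO2. Detection reagent added; reduced luminescence from the parasites' luciferase reporter flags inhibition.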
FBPA Giardia inh – Giardia lamblia aldolase inhibition; hit rate 0.71% among 290,000; Potency, µM (top dose mostly 59.6 µM), most hits filed as inhibitors; purified Giardia FBPA; further: nearly all actives have a fitted effect of over 55% in size
Target sequence (A8B2U2 whole entry, looked up): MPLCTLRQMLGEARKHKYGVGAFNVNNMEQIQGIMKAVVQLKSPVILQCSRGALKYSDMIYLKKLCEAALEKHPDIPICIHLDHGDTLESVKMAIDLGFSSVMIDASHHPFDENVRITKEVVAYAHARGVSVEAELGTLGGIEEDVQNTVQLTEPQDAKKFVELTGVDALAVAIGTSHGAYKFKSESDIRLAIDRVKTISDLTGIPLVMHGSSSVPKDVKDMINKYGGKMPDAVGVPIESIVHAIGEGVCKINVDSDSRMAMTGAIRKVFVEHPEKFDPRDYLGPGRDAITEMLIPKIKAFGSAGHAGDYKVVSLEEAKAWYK
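40 nM FBPA preincubated 10 min at RT with compound (up to 57.5 uM final), then substrate plus GAPDH/TPI/NAD/arsenate coupling and diaphorase/resazurin added. Fluorescence read after 20 min at RT, 525/598 nm.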
Shiga inhibitor – blocks Shiga toxin action in Vero cells; hit rate 9.2% among 290,000; AID 2315; inhibition, % at 38.7 µM; Vero cells, Shiga toxin protein synthesis inhibition reporter; in the data active means inhibition mostly above about 28%, no sharp cut-off; inactive means mostly below about 43%
Pf growth 48h – inhibits P. falciparum growth in the first generation, 48 h; Potency, µM (highest dose often 28.7 µM), actives largely listed as inhibitors; hit rate 5.9% among 310,000; AID 504832; P. falciparum luciferase growth in erythrocytes, 48 h
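A one-generation exposure of luciferase-tagged malaria parasites in RPMI 1640/Albumax erythrocyte culture, 37 C and 5% CO2. Inhibition is inferred from decreased luminescence after adding detection reagent.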
CHX counter – counter-screen hit for Shiga toxin inhibitors, cycloheximide; max response, %; AID 2314; cell reporter, cycloheximide protein synthesis inhibition counterscreen; hit rate 12% among 300,000; in the data active means max response mostly above about 13%, no sharp cut-off; inactive means mostly below about 14%; further: read at 38.3 µM for the half of the compounds with a filed dose
NS1 function inh – inhibitors of influenza NS1 protein function. Potency, µM (top dose mostly 46.1 µM). hit rate 0.4% among 270,000. AID 2326; calls by dose curve; further: actives are rising curves; nearly all actives have a fitted effect of over 50% in size
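OD600 was taken as the measure of yeast growth restored by compound in an NS1-expressing S. cerevisiae strain. Cells had been washed out of glucose medium and diluted 1:100 into galactose -URA medium, pH 6.0.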
Hits are given with their value; 0 = inactive; ? = inconclusive; - = no result given; ! = repeats disagree; [ ] = remark or other dose. Unless noted, the call rests on the fitted dose curve; in most records, active means well fitted curve in the direction sought with a large enough effect; inconclusive means small, poorly fitted or top-dose-only effect, or another doubt; inactive means no such curve, though single readings can be large; an effect the other way counts as inactive or inconclusive.

SMILES	Pf growth 96h	FBPA Giardia inh	Shiga inhibitor	Pf growth 48h	CHX counter	NS1 function inh
O=C(CSc1nnc(-c2ccc(Cl)cc2)n1Cc1ccco1)Nc1ccc2c(c1)OCCO2	?	0	0	?	0	0
Cc1ccc(S(=O)(=O)CCC#N)cc1	0	0	0	0	0	0
CC(C)CN(C(=O)c1cccc(S(=O)(=O)N2CCN(c3ccc(F)cc3)CC2)c1)C1CCS(=O)(=O)C1 (stereo unspecified)	0	-	-	0	-	-
NC(=O)C1CCN(CC(=O)Nc2ccc(S(=O)(=O)N3CCOCC3)cc2)CC1	0	0	0	0	0	0
O=C(O)[C@H](C1NCCS1)N1C(=O)c2ccccc2C1=O (stereo partly specified)	-	-	-	-	-	0
Cc1ccc2oc(=O)c3cc(C(=O)NCc4ccco4)sc3c2c1	9.3µM	0	0	-	0	?
C/C=C(\C)C(=O)C[Si](C)(C)c1ccccc1	-	0	-	-	-	-
CC(C)(C)C(=O)[C@@H]1[C@@H]2C(=O)N(c3ccc4c(c3)OCCO4)C(=O)[C@@H]2C2c3ccccc3C=CN21 (stereo partly specified)	0	?	0	?	15.7	0
c1ccc(-c2noc(CN3CCN(c4ccccc4)CC3)n2)cc1	7.4µM	0	0	-	0	0
CCC(=O)c1c[nH]c(C(=O)NCc2ccccc2OC)c1	0	0	0	0	0	0
Cc1ccc2nsnc2c1NC(=O)c1cccc([N+](=O)[O-])c1	0	0	0	?	0	0
Clc1cccc(-c2cc3nc4c(c(NCc5ccco5)n3n2)CCCC4)c1	?	0	131	0	47	0
COc1ccc(OC(=O)CCc2c[nH]c3ccccc23)cc1	?	0	0	0	0	-
CCCCn1c(CN2CCN(c3ccc(F)cc3)CC2)nc2c1c(=O)n(C)c(=O)n2C	?	0	0	0	30	0
NC(=O)COC(=O)c1cc(-c2ccco2)nc2ccccc12	0	0	0	0	0	0
Cc1ccc(C(=O)O)cc1S(=O)(=O)N1CCOCC1	8.3µM	0	0	0	0	0
COC(=O)N/N=C(\C)c1ccc(Br)cc1	0	0	0	-	0	0
CC1CCc2c(sc(/N=C/N(C)C)c2C#N)C1 (stereo unspecified)	0	0	60	0	37	0
COc1cc(OC)cc(-c2c(C#Cc3ccsc3)c3cc(-c4ccc5c(c4)OCCO5)ccc3n2C)c1	2.62µM	-	-	?	-	-
CCOc1ccc(N2CC(C(=O)N3CCCCCC3)CC2=O)cc1 (stereo unspecified)	0	0	0	0	0	0
Cc1ccccc1-c1nnc(-c2ccc(Cl)cc2)o1	0	0	104	-	58	0
O=C1C(NS(=O)(=O)c2cccs2)=C(N2CCN(c3ccccc3)CC2)C(=O)c2ccccc21	-	?	44	?	0	0
CCn1cc(CN2CCC(n3nccc3NC(=O)c3ccc4c(c3)OCO4)CC2)c(C)n1	0	-	0	0	0	0
CCCc1cc(C(=O)Nc2ccc(C(C)=O)cc2)no1	?	0	82	0	42	?
O=C(NCc1cc(Br)cc(Br)c1OC(=O)c1ccccc1[N+](=O)[O-])c1ccccc1	5.2µM	0	0	0	0	?
SMILES	Pf growth 96h	FBPA Giardia inh	Shiga inhibitor	Pf growth 48h	CHX counter	NS1 function inh
CC(C)C(NC(=O)C(CC(=O)O)NC(=O)C(CCCCN)NC(=O)C(N)CCCN=C(N)N)C(=O)NC(Cc1ccc(O)cc1)C(=O)O (stereo unspecified)	1.5µM	-	-	0	-	-
Cc1nc2sc3c(c2c(=N)n1N)CC(C)(C)OC3	0	0	0	0	0	0
Cc1[nH]nc(Sc2ccccn2)c1[N+](=O)[O-]	0	0	43.7	0	0	0
CN(C)c1ccc(N=Nc2ccccc2C(=O)OCC(=O)Nc2ccccc2C(F)(F)F)cc1	9.3µM	0	56	?	37	?
COc1ccc(-n2ccn(CC(=O)Nc3ccccc3OC)c(=O)c2=O)cc1	0	0	0	0	0	0
CCCCOc1ccc(N2CC(C(=O)NCc3ccco3)CC2=O)cc1 (stereo unspecified)	0	0	0	0	0	?
COc1ccc(Cl)cc1NC(=O)C1COc2ccccc2O1 (stereo unspecified)	0	0	44.9	0	38.1	-
N=c1n(CCN2CCCC2)c2ccccc2n1CC(O)c1ccco1 (stereo unspecified)	0	0	0	?	0	0
CC(C)(C)NC(=O)c1ccc2c(c1)C1C3CCC(C3)C1C(c1ccccc1)N2 (stereo unspecified)	0	0	0	?	0	0
CCCCSc1nc(SCC(=O)NCc2ccco2)c2c3c(sc2n1)COC(C)(CC)C3 (stereo unspecified)	9.28µM	0	0	?	0	0
COc1cc(CC(=O)Nc2nccs2)cc(OC)c1OC	0	0	0	0	0	0
COc1cccc(C(=O)Nc2cccc(SC)c2)c1	0	0	63	0	19	0
O=C(CCCNS(=O)(=O)c1cccc2nsnc12)NCc1ccccc1	9.3µM	0	0	0	0	0
COc1ccccc1NC(=S)NNC(=O)c1nn(C)c(C)c1Cl	0	?	0	-	34	0
Cc1oc(-c2ccccc2F)nc1CS(=O)(=O)CC(=O)NCCN1CCCC1	0	0	0	?	0	0
Cc1cc(=O)oc2cc(OCC3CC(c4ccc(Br)cc4)=NO3)ccc12 (stereo unspecified)	0	0	0	0	0	0
COc1cc(/C=C2/S/C(=N/S(=O)(=O)Cc3ccccc3)NC2=O)c([N+](=O)[O-])cc1OC	?	0	0	?	0	0
Cc1cccn2cc(-c3ccccc3)nc12	?	0	63.6	0	51.6	0
CCN1CC=C2C(C#N)=C(N)C(C#N)(C#N)C(CCc3ccccc3)C2C1 (stereo unspecified)	10µM	?	0	10µM	0	0
O=C(Nc1ccc([N+](=O)[O-])cn1)c1ccc2c(c1)OCO2	0	0	67.6	0	30.9	-
Cn1c(=O)c2c(nc(SCC(=O)NCc3ccc4c(c3)OCO4)n2Cc2ccc(F)cc2)n(C)c1=O	10.4µM	0	0	13.1µM	0	0
Cc1ccc(CNc2ccc3c(c2)OCO3)cc1	0	?	100	?	42	2.8µM
Cc1ccc(C2NC(=O)c3ccccc3N2)s1 (stereo unspecified)	?	0	48	0	30	0
Clc1ccccc1-c1nnc(-c2ccccc2Cl)o1	?	0	68	?	32	0
O=C(CCl)Nc1cc(S(=O)(=O)N2CCOCC2)ccc1N1CCOCC1	0	0	0	0	0	-
